Source: PubChem
hgDAF-12 ag = activates the H. glycines DAF-12 receptor ligand-binding domain; HEK293 GAL4-hgDAF12 UAS-luciferase reporter, agonist luminescence; normalized to butyrate control; actives 1.8% (n = 370,000); AID 687014; activation, % at 6.8 µM;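 active = activation above a cutoff set at the mean of all screened compounds plus 3 SD, cut at about 10% in these data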;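 also: 0% = DMSO wells and 100% = sodium butyrate wells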
SMARCA2 act = SMARCA2 function activation, primary screen; activation, % at 9.1 µM; actives 1% (n = 370,000); MG213 cells, MMTV-luciferase reporter, dexamethasone, overnight; in the data active = activation above about 7.8%;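 also: 0% = vehicle wells and 100% = reference activator wells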
hcDAF-12 act = activators of H. contortus DAF-12 nuclear receptor; HEK293 hcDAF-12 lit1-tk-luc reporter, luminescence; 0% DMSO, 100% Δ7-dafachronic acid; AID 652067; actives 1.4% (n = 370,000); activation, % at 6.8 µM;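 active = activation above the mean of all tested compounds plus 3 SD, cut at about 5.5% in these data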;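 also: 100% = response to 3 µM Δ7-dafachronic acid high control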
DAX1 inh-1 = blocks DAX1 repression of SF-1 activated StAR promoter. HEK293T StAR-luciferase reporter, SF-1/DAX-1 repression relief. inhibition, % at 6.8 µM. actives 1.1% (n = 370,000). AID 652010;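 active = inhibition above the mean over all tested compounds plus 3 SD, cut at about 3.6% in these data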;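 also: 0% = DAX-1 cells with DMSO and 100% = cells lacking DAX-1 with DMSO; higher inhibition means more luminescence from relief of DAX-1 repression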
DAX1 inh-2 = inhibits human nuclear receptor DAX1; actives 0.99% (n = 340,000); inhibition, % at 6.75 µM; HEK293 Gal4-DAX1 luciferase reporter, luminescence; P51843;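 active = inhibition above the mean over all tested compounds plus 3 SD, cut at about 4.2% in these data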;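 also: 0% = DAX1-transfected cells with DMSO and 100% = empty-vector control cells with DMSO; inhibition shows as a rise in luminescence from relieved DAX1 repression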
ssDAF-12 act = activates DAF-12 receptor from parasite S. stercoralis; HEK293 ssDAF-12/GRIP1 lit1-tk-luc reporter, luminescence; % of 3 µM dafachronic acid response; activation, % at 6.8 µM; actives 1% (n = 370,000);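 active = activation above the mean over all tested compounds plus 3 SD, cut at about 0.9% in these data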;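 also: 0% = DMSO-only wells and 100% = 3 µM delta7-dafachronic acid wells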
hgDAF12 ag = hgDAF-12 agonism, confirmation assay; shares compounds with hgDAF-12 ag; HEK293 GAL4-hgDAF12 luciferase reporter, agonist mode; percent of butyrate response; activation, % at 6.8 µM; actives 80% (n = 3,300); AID 743050;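 active = mean activation over triplicate wells above the hit cutoff derived from the earlier primary screen, cut at about 11% in these data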;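 also: 0% = DMSO low control and 100% = 2 mM sodium butyrate high control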
LXRb DAF12 ctr = LXR-beta agonism as DAF-12 counter-screen. AID 743051. 3,300 tested, under 10 active. shares compounds with hgDAF-12 ag. HEK293 Gal4-LXR luciferase reporter, 24 h. activation, % at 6.8 µM;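 active = mean activation of the triplicate above a set limit carried over from the primary screen, none filed active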
Target sequence (P55055 whole entry, looked up, the tested form may be a part): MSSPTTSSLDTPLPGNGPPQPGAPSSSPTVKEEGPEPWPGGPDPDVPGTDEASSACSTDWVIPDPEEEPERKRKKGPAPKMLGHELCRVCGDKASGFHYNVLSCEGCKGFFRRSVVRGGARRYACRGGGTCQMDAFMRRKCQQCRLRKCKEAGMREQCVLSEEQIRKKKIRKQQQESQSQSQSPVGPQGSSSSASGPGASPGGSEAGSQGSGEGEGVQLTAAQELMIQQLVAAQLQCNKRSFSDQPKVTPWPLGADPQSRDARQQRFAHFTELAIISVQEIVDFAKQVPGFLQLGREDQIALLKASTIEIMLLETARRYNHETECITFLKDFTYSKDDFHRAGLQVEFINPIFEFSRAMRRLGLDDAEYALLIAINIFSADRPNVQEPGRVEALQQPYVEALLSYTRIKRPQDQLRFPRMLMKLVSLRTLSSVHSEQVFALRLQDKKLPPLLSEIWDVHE
Active calls of the source: *; . = no result given. Sampled rows, rich in hits. Any-hit rate of the full collection: about 4.8%.

SMILES | hgDAF-12 ag | SMARCA2 act | hcDAF-12 act | DAX1 inh-1 | DAX1 inh-2 | ssDAF-12 act | hgDAF12 ag | LXRb DAF12 ctr
O=C(c1cnn(-c2cccc(F)c2)c1)c1ccccc1O | 15.3* | 2.4 | 3.4 | 2.2 | 5.0* | 0.6 | 16.1* | 0.7
O=C(Nc1cccc(Cl)c1)c1cnccn1 | 3.1 | 2.9 | -0.7 | 0.5 | -0.3 | -0.3 | . | .
Fc1cc(Cl)cc2ccc(-c3ccccc3)nc12 | 15.2* | 5.0 | 2.9 | 1.7 | . | 0.8 | 8.9 | 0.2
COC(=O)c1ccccc1CC1Cc2cc3c(cc2C1=O)CCC3 (stereo unspecified) | 14.3* | 2.3 | 1.6 | 4.3* | 3.4 | 1.9* | 12.7* | 0.8
CN(CCOC(=O)c1occ2ccccc12)C1CN(Cc2cn(Cc3ccccc3Cl)nn2)S(=O)(=O)C1 (stereo unspecified) | 2.3 | 2.6 | -2.1 | -0.1 | . | -1.2 | . | .
COc1ccccc1CC(=O)Nc1ccc2c(c1)OC1(CCCC1)O2 | 7.7 | 0.0 | 0.0 | 1.8 | 1.1 | -0.6 | . | .
COc1ccc2nc(SCc3cccc(C)c3)nc(C)c2c1 | 14.8* | 8.5* | 1.4 | 1.2 | 0.6 | -1.0 | 14.1* | 0.4
O=[N+]([O-])c1ccc(NN=Cc2ccccc2)nc1 | 9.0 | 4.7 | 4.0 | 2.2 | 2.5 | -0.3 | . | .
Cc1ccc(NC(=O)c2ccc(CSc3nnc(C)s3)cc2)cc1 | 16.1* | 3.2 | 3.8 | 1.8 | 3.4 | -0.2 | 13.8* | 0.6
C=CCN(C(=O)[C@@H](C1CC1)[C@@H](O)c1ccc(Cl)cc1)c1ccccc1 | -1.6 | -2.7 | -2.2 | -1.9 | . | -1.0 | . | .
CN(Cc1ccccc1)S(=O)(=O)c1cccc(C(=O)OCc2ccc(Oc3ccccc3)cc2)c1 | -2.2 | -6.2 | -2.6 | -1.4 | . | 0.0 | . | .
Cn1c(Cn2c(=O)sc3ccccc32)nnc1SCC(=O)NC1CCCCC1 | . | . | . | . | 2.3 | . | . | .
Cc1ccc(NC(=O)CCS(=O)(=O)c2ccccc2)c(C)c1 | -0.8 | -5.1 | -2.0 | 0.1 | . | -0.4 | . | .
Cc1c(NC(=S)NC(=O)C(c2ccccc2)c2ccccc2)cccc1C(=O)O | -3.4 | -2.1 | -0.8 | 0.1 | -2.0 | -1.5 | . | .
CC(=O)Nc1cc(F)c2c(c1F)Cc1cc(F)ccc1-2 | 16.4* | -0.1 | 3.4 | 1.8 | 3.4 | 0.2 | 11.8* | 0.3
CCCCNC(=O)C[C@H]1C[C@@]2(C(=O)OC)C(=C[C@H](COCc3ccccc3)O[C@@H]2C)N(CCc2ccc(OC)c(OC)c2)C1=O | 0.9 | -1.8 | -2.5 | 0.3 | . | -0.5 | . | .
O=[N+]([O-])c1cccc(C=NNc2ccccc2)c1 | 3.3 | -2.2 | -0.4 | -0.9 | 3.1 | -1.2 | . | .
O=C(COc1ccccc1Cl)Nc1ccc2c(c1)OCO2 | 13.4* | 3.2 | 6.0* | 1.5 | 1.2 | 0.5 | 12.1* | 0.7
COC(=O)N/N=C\c1cccc(OC(=O)c2cccs2)c1 | -0.3 | 6.0 | -1.7 | 0.5 | . | -1.3 | . | .
Oc1ccccc1N1CCN(c2ccc3ccccc3n2)CC1 | 15.6* | 3.8 | 5.1 | 1.6 | 1.9 | 0.6 | 15.4* | 0.7
COc1ccc(/C(C)=N\NC(=O)c2ccco2)cc1 | 23.6* | -4.1 | 3.4 | 3.5 | . | -0.6 | 9.6 | 0.3
CCc1ccc(C(=O)Nc2cc3c(cc2Cl)OCCCO3)cc1 | 14.2* | 7.2 | 3.4 | 2.5 | 3.6 | 0.7 | 13.9* | 0.6
CC(C)(C)c1cc(NC(=O)Nc2ccccc2)no1 | 22.8* | 7.0 | 5.3 | 2.4 | 2.7 | 0.0 | 18.9* | 0.8
COc1ccc(NC(=O)/C=C/c2ccccc2)c([N+](=O)[O-])c1 | 15.6* | 7.4 | 2.5 | 2.0 | 1.5 | -0.1 | 12.0* | 0.5
CN(Cc1cn(Cc2ccccc2)nn1)S(=O)(=O)c1ccc(F)cc1Br | 2.8 | -1.3 | 4.1 | 0.4 | . | -1.4 | . | .
